Experimental findings from PubChem BioAssay are described below.

Active and inactive are the calls of the source.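 The calls were made as follows, unless noted: active = NADPH fluorescence slope more negative than the mean of all samples by about 3 SD, 99.7% confidence; inactive = the rest.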

Experiment [1] can be described thus: inhibitors of TNFa-induced NFkB p65 translocation, primary screen, imaging, HUVEC, MLSMR starter and 10KST1 sets (AID 438;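 active = inhibition above 20% together with a positive visual image hit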;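 also: compound added about 3h40 before a 20 min TNFalpha stimulation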;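 as to inhibition: signal is the nuclear over cytoplasmic p65 intensity ratio per well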). Particulars: HUVEC TNFa-induced p65 nuclear translocation; cell count: measured here: nuclei count (cytotoxicity indicator), at 2.08 µM unless noted; inhibition: at 2 µM, stronger effect = higher value unless noted.
Experiment [2] in a line: inhibitors of mutant huntingtin aggregation, primary screen, imaging, exon1htt(103Q)mCFP cells, high-content imaging (AID 483;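 active = visual image review flags a hit and inhibition of aggregation exceeds 20%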;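 also: compound exposure lasted 3 days before fixation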;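 as to nuclei count: percent of the per-plate median nuclei count of sample wells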). Particulars: exon1htt(103Q)mCFP cell line, aggregate imaging, at 2 µM; inhibition of aggregation: stronger effect = higher value; nuclei count: measured here: cell count, toxicity.
Experiment [3] is described as follows: inhibitors of E-selectin induction by TNFa, primary screen, imaging, HUVEC, immunofluorescence, MLSMR starter and 10KST1 sets (AID 487;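 active = visually confirmed hit in the image check and inhibition above 20%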;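 as to inhibition: signal is fraction of cell area covered by stained E-selectin grains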;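 as to nuclei count: 100% = median nuclei count of all wells on the same plate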). Particulars: HUVEC TNFalpha-induced E-selectin immunofluorescence imaging, at 2 µM; inhibition: stronger effect = higher value; nuclei count: measured here: cell number, toxicity.
The target in experiment [4] is Voltage-gated potassium channel subunit beta-2 (Rattus norvegicus) (UniProt P62483). Nature of the experiment: KvBeta enzyme negative modulators, primary screen, biochemical, NADPH fluorescence (AID 622;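 active = fluorescence slope higher than the sample average by over 3 SD, cut at about -0.22 in these data, passing the limit was not always enough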;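 also: slope of raw intensity against log time taken from 70 to 1610 s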). Particulars: recombinant KvBeta, 4-cyanobenzaldehyde reduction, at 10 µM, stronger effect = higher value.
Voltage-gated potassium channel subunit beta-2 (Rattus norvegicus), sequence (P62483 whole entry, looked up): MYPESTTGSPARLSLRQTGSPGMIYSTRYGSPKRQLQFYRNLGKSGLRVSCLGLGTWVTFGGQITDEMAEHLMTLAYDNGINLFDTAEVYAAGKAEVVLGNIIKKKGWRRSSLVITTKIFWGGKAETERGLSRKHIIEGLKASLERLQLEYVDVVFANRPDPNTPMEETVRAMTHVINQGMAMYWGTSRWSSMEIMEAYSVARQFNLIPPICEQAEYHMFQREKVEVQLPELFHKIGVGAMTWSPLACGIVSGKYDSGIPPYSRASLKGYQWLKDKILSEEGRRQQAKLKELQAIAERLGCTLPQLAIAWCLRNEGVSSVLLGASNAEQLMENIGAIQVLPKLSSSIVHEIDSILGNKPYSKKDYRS
Experiment [5] shares this target. Nature of the experiment: KvBeta positive modulators, primary screen, biochemical, NADPH fluorescence (AID 623).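 Also: fluorescence intensity change per second fitted from 20 to 320 s.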 Particulars: Recombinant KvBeta, NADPH fluorescence decrease slope, 10 min; at 10 µM; stronger effect = lower value.
The target in experiment [6] is Alpha-2C adrenergic receptor (Homo sapiens) (UniProt P18825). Nature of the experiment: modulators of alpha2C/GIRK thallium flux, primary screen, cell-based, HEK293 alpha2C/GIRK1/2 (AID 624;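 active = fluorescence slope after compound addition differing from the mean of all screened samples at 99.7% confidence, in either direction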;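 also: slope of fluorescence ratio to pre-addition baseline per second over 15 to 24 s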). Particulars: thallium flux BTC fluorescence, at 10 µM, actives lie on both sides.
Alpha-2C adrenergic receptor (Homo sapiens), sequence (P18825 whole entry, looked up): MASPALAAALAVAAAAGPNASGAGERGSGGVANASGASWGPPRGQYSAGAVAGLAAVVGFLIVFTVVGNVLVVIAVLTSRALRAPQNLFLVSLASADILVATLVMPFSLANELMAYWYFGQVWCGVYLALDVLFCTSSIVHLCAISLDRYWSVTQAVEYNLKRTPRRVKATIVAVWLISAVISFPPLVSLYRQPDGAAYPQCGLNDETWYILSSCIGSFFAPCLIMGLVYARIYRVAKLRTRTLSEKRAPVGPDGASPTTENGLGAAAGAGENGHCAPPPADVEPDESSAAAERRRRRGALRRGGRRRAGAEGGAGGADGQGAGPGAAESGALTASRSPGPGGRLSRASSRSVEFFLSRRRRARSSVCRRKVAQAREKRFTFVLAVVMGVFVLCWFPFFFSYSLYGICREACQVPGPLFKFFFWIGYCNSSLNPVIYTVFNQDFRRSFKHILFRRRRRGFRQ
Experiment [7] can be described thus: inhibitors of Sendai virus-induced IRF3 signaling, primary screen, TLR/RLR signaling modifier project, cell-based, Sendai virus stimulus, luciferase, 10K MLSCN set (AID 602276;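 active = inhibition at or above 50% at 10 µM; inactive = inhibition below 50%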;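 also: firefly luciferase from ISG56 promoter only with Renilla not read in this screen; 0% = Sendai virus plus DMSO and 100% = medium plus DMSO without virus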). Particulars: HEK293 RL24 IRF3 luciferase reporter, at 10 µM, stronger effect = higher value. (In general: A reporter such as luciferase makes a cellular process visible.)
Experiment [8] in a line: inhibitors of poly I:C-induced TLR3 signaling, primary screen, cell-based, poly I:C stimulus, luciferase, 10K MLSCN set (AID 602277;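 active = inhibition of the reporter signal at or above 50%; inactive = inhibition below 50%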). Particulars: HEK293-TLR3 RL24 IRF3 luciferase reporter, at 10 µM, stronger effect = higher value.

In experiment [1], `CC(C)CC12CN3CCN(CC(C3)/C1=N/O)C2` registered a cell count of 291. The inhibition is -16.4% (inactive) in experiment [1], 4.9% (inactive) in experiment [3], 19.2% (inactive) in experiment [7] and 21.5% (inactive) in experiment [8]. Also, the inhibition of aggregation in experiment [2] was -20% (inactive). In addition, the nuclei count in experiment [2] was determined as 126%; in experiment [3], 109%. The fluorescence slope in experiment [4] was -0.496 (inactive). Moreover, the NADPH fluorescence slope in experiment [5] was -1.4e-05 (inactive). For the same compound, the slope in experiment [6] is 0.00751 (inactive).

The compound `CCOc1c(P(=S)(N(C)C)N(C)C)c(C)nn1-c1ccccc1` showed a cell count in experiment [1] of 305. Besides, the inhibition is -5.2% (inactive) in experiment [1], -3.3% (inactive) in experiment [3], 13.8% (inactive) in experiment [7] and 16.7% (inactive) in experiment [8]. In experiment [2], the inhibition of aggregation was 4.6% (inactive). Also, the figures for the nuclei count in experiment [2] and in experiment [3] were 108% and 112%, respectively. Besides, the fluorescence slope in experiment [4] was -0.345 (inactive). The NADPH fluorescence slope in experiment [5] is 8e-06 (inactive). Further, the slope in experiment [6] is 0.0033 (inactive).

Compound `Cc1ccccc1-n1c(O)c(C=NCCN2CCOCC2)c(=O)[nH]c1=O` showed a cell count in experiment [1] of 335. Moreover, the inhibition in experiment [1] is -9.5% (inactive); in experiment [3] it was -110% (inactive); in experiment [7], 1.33% (inactive); in experiment [8] it was -0.798% (inactive). In experiment [2], the inhibition of aggregation was -8.6% (inactive). Further, the figures for the nuclei count in experiment [2] and in experiment [3] were 138% and 135%, respectively. Also, the fluorescence slope in experiment [4] was -0.432 (inactive). Moreover, in experiment [5], the NADPH fluorescence slope is -2.7e-05 (inactive). Further, the slope in experiment [6] is 0.00516 (inactive).

In the case of `O=C1CC(c2ccccc2)CC(O)=C1C=NCCN1CCN(C(=O)Cc2ccccc2)CC1` (stereo unspecified), the cell count in experiment [1] is 450. In addition, the inhibition in experiment [1] was 2.9% (inactive); in experiment [3], -82.2% (inactive); in experiment [7], 17.1% (inactive); in experiment [8], 25.9% (inactive). The inhibition of aggregation in experiment [2] is 8.6% (inactive). For the same compound, the nuclei count is 92.1% in experiment [2] and 115% in experiment [3]. Moreover, the fluorescence slope in experiment [4] is -0.529 (inactive). The NADPH fluorescence slope in experiment [5] is 3.3e-05 (inactive). In addition, the slope in experiment [6] was 0.00558 (inactive).

The compound `c1ccc(C2CC3CC(c4ccco4)N2O3)cc1` (stereo unspecified) came in with a cell count in experiment [1] of 301. The inhibition in experiment [1] is -1.4% (inactive); in experiment [3], -68.5% (inactive); in experiment [7] it was 9.13% (inactive); in experiment [8], 16.9% (inactive). For the same compound, the inhibition of aggregation in experiment [2] is 0% (inactive). Besides, the nuclei count came out at 108% in experiment [2] and 118% in experiment [3]. Moreover, the fluorescence slope in experiment [4] was -0.514 (inactive). In experiment [5], the NADPH fluorescence slope was -2.8e-05 (inactive). Besides, the slope in experiment [6] is 0.00573 (inactive).

In turn, `C(#CCN1CCOCC1)COCC#Cc1ccccc1` returned a cell count in experiment [1] of 422. The inhibition in experiment [1] is 1.2% (inactive); in experiment [3], -4.6% (inactive); in experiment [7], 8.54% (inactive); in experiment [8], 30.6% (inactive). Further, the inhibition of aggregation in experiment [2] is 12.8% (inactive). The results for the nuclei count in experiment [2] and in experiment [3] were 94.4% and 112%, respectively. Further, the fluorescence slope in experiment [4] is -0.622 (inactive). Moreover, the NADPH fluorescence slope in experiment [5] is -5e-05 (inactive). In addition, the slope in experiment [6] was 0.00639 (inactive).

Regarding `C=CCn1c(O)c(C(C)=NCc2cccnc2)c(=O)[nH]c1=O`, in experiment [1], the cell count came to 364. Also, the inhibition was -1% (inactive) in experiment [1], -99.8% (inactive) in experiment [3], 9.61% (inactive) in experiment [7] and 32.6% (inactive) in experiment [8]. In addition, the inhibition of aggregation in experiment [2] is 15.3% (inactive). Also, the nuclei count came out at 96% in experiment [2] and 162% in experiment [3]. Further, in experiment [4], the fluorescence slope is -0.429 (inactive). Further, in experiment [5], the NADPH fluorescence slope was -4.2e-05 (inactive). Moreover, the slope in experiment [6] is 0.00457 (inactive).

For `CN1CCN(c2nc3ccccc3c(=O)n2-c2ccccc2)CC1`, the cell count in experiment [1] was 568. Moreover, the inhibition in experiment [1] was -2.3% (inactive); in experiment [3] it was -3.5% (inactive); in experiment [7], 845% [above what the read-out allows, likely interference] (active); in experiment [8], 50.1% (active). Moreover, in experiment [2], the inhibition of aggregation is -4.9% (inactive). The nuclei count in experiment [2] came out at 70.3%; in experiment [3], 102%. Moreover, in experiment [4], the fluorescence slope was -0.57 (inactive). The NADPH fluorescence slope in experiment [5] was -2.8e-05 (inactive). In addition, the slope in experiment [6] is 0.00748 (inactive).

In turn, `COc1ccccc1N1CCN(Cc2c(F)cccc2F)CC1` displayed a cell count in experiment [1] of 410. The inhibition in experiment [1] is -1.1% (inactive); in experiment [3] it was -26.3% (inactive); in experiment [7] it was 15.2% (inactive); in experiment [8] it was 27.3% (inactive). For the same compound, the inhibition of aggregation in experiment [2] is 13.8% (inactive). Besides, the nuclei count worked out at 98.7% in experiment [2] and 118% in experiment [3]. The fluorescence slope in experiment [4] is -0.431 (inactive). The NADPH fluorescence slope in experiment [5] was -1.4e-05 (inactive). For the same compound, in experiment [6], the slope is 0.00585 (inactive).

For the compound `CC1CCC(C(=O)NC(C(=O)N2CCC3(CC2)OCCO3)C(C)C)CC1` (stereo unspecified), in experiment [1], the cell count was determined as 251. The inhibition was 3.4% (inactive) in experiment [1], 1.3% (inactive) in experiment [3], 5.72% (inactive) in experiment [7] and 20.1% (inactive) in experiment [8]. Besides, the inhibition of aggregation in experiment [2] is 0.1% (inactive). The figures for the nuclei count in experiment [2] and in experiment [3] were 97.2% and 88%, respectively. For the same compound, in experiment [4], the fluorescence slope was -0.399 (inactive). Also, the NADPH fluorescence slope in experiment [5] is -0.00014 (inactive). Besides, the slope in experiment [6] is 0.00626 (inactive).

The compound `Cc1cc(C)c(C(=O)CN2CCOCC2)c(C)c1` yielded a cell count in experiment [1] of 408. The inhibition in experiment [1] was 7.3% (inactive); in experiment [3], -77.5% (inactive); in experiment [7], 13.2% (inactive); in experiment [8], 24.8% (inactive). The inhibition of aggregation in experiment [2] was 7.9% (inactive). Moreover, the nuclei count in experiment [2] turned out to be 89.5%; in experiment [3], 115%. In addition, in experiment [4], the fluorescence slope is -0.419 (inactive). Also, in experiment [5], the NADPH fluorescence slope was -0.000154 (inactive). Moreover, in experiment [6], the slope was 0.00628 (inactive).

By inhibition is commonly meant the relative decrease from the control value, in per cent.
